{"source": "ChEMBL document CHEMBL2218924", "about": "“A broad activity screen in support of a chemogenomic map for kinase signalling research and drug discovery” (Biochem J, 2013)", "data": [{"biological_target": "PAS domain-containing serine/threonine-protein kinase (Homo sapiens) (UniProt Q96RG2)", "sequence (Q96RG2 whole entry, the tested form may be a part)": "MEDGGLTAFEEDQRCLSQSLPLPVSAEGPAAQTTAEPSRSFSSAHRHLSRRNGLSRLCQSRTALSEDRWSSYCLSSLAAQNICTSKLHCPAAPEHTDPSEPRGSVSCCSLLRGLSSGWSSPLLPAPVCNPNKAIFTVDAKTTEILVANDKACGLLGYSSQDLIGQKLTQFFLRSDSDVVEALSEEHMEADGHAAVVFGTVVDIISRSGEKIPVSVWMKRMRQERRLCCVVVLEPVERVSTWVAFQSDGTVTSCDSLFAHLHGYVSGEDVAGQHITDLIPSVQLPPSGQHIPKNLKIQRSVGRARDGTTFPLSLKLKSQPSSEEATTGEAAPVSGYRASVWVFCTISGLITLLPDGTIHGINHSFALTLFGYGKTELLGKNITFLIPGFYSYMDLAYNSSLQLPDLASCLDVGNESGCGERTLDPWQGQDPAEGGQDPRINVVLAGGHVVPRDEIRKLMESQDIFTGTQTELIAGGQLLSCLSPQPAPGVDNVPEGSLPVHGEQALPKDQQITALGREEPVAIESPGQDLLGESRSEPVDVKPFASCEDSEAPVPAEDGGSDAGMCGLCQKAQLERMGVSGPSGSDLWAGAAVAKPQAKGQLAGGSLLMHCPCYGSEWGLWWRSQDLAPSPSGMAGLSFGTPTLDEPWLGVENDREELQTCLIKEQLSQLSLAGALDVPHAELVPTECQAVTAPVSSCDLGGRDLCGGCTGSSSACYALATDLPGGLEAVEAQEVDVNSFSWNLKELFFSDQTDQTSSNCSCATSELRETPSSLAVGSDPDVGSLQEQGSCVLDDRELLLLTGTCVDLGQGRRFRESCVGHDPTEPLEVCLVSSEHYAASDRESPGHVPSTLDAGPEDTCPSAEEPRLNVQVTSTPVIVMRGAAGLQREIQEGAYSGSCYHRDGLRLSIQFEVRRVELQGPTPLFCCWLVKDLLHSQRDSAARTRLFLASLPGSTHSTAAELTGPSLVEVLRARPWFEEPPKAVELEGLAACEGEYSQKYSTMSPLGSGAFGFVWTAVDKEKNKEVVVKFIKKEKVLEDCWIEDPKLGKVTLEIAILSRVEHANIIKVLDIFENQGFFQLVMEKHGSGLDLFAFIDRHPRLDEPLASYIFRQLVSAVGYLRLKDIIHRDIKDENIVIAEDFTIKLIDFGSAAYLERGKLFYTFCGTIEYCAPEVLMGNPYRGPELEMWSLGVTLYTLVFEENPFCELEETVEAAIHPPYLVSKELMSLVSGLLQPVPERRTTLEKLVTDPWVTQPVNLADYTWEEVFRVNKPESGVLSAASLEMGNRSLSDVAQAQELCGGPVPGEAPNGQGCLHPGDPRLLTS", "conditions": "at 1 µM", "units": {"residual activity": "%"}, "values": [{"smiles": "CCOC(=O)c1c(C)[nH]c(/C=C2\\C(=O)Nc3ccccc32)c1C", "residual activity": 93}, {"smiles": "O=C1NC(=O)c2cc(Nc3ccc(F)cc3)c(Nc3ccc(F)cc3)cc21", "residual activity": 105}, {"smiles": "COc1cc2ncc(-c3ccccc3)nc2cc1OC", "residual activity": 90}, {"smiles": "NCCNc1ncc(C(N)=O)c(Nc2cccc(C(F)(F)F)c2)n1", "residual activity": 114}, {"smiles": "CC(=O)O/N=C1\\C(=C2\\C(=O)Nc3cc(Br)ccc32)Nc2ccccc21", "residual activity": 93}, {"smiles": "Nc1cccc(-c2cc3c(Oc4cccc(O)c4)ncnc3[nH]2)c1", "residual activity": 123}, {"smiles": "c1ccc(-c2cnc(Nc3ccc(OCCN4CCCC4)cc3)s2)cc1", "residual activity": 81}, {"smiles": "O=C1NC(=O)C(c2c[nH]c3ccccc23)=C1c1c[nH]c2ccccc12", "residual activity": 81}, {"smiles": "O=C(NC(NC(=S)Nc1ccc(F)c([N+](=O)[O-])c1)C(Cl)(Cl)Cl)C(c1ccccc1)c1ccccc1", "note": "(stereo unspecified)", "residual activity": 103}, {"smiles": "O=S(=O)(NCCNC/C=C/c1ccc(Br)cc1)c1cccc2cnccc12", "residual activity": 141}, {"smiles": "CO[C@@H]1[C@H](N(C)C(=O)c2ccccc2)C[C@H]2O[C@]1(C)n1c3ccccc3c3c4c(c5c6ccccc6n2c5c31)C(=O)NC4", "residual activity": 85}, {"smiles": "O=c1cc(-c2cccc3c2Sc2ccccc2S3)oc(N2CCOCC2)c1", "residual activity": 109}, {"smiles": "CC(C)c1nn(-c2c(Cl)cccc2Cl)c2nc(Cc3ccc(OCCO)cc3)[nH]c(=O)c12", "residual activity": 142}, {"smiles": "CN(C)c1ccc(/C=C2\\C(=O)Nc3ccccc32)cc1", "residual activity": 86}, {"smiles": "CCN(CC)C(=O)c1ccc(Nc2nc(OCC3CCCCC3)c3nc[nH]c3n2)cc1", "residual activity": 135}, {"smiles": "Oc1ccc(-c2nc(-c3ccc(F)cc3)c(-c3ccncc3)[nH]2)cc1", "residual activity": 92}]}]}
